Reference: PubChem BioAssay (NCI)
This is part of a sample that, as a whole, favours compounds with a hit. Of some 79,000 tested, about 15% had one in any assay. The source made the active and inactive calls. Rule as the data show it: active = growth inhibition above about 70%; inactive = the rest.

Test: NCI Yeast Anticancer Drug Screen. Data for the rad50 strain (AID 155);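 also: 0% = growth of vehicle-only cultures of the same strain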
Conditions: S. cerevisiae rad50 strain growth inhibition; at 50.0 µM (retest, dose inferred, filed as 5.0); active compounds read high
How it was run: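 Inhibition values express reduced yeast growth in compound-treated cultures relative to vehicle-treated controls.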
In the case of `CC(C)(C)CC(C)(C)c1ccc(O)cc1`, the growth inhibition is reported as 99% (active).
For `CC[n+]1c(/C=C/c2ccc(N(CCCl)CCCl)cc2)ccc2cc(I)ccc21`, the growth inhibition was 99% (active).
For `CCCCCCC1CCC2CCCC(C)N12` (centres undefined), the growth inhibition was 67% (inactive).
For `C[N+](C)(C)CC1CCC(C[N+](C)(C)C)C1=O` (centres undefined), the growth inhibition was 6% (inactive).
With `CCC[CH2][Sn]1([CH2]CCC)[O]C(=O)c2cc(C)ccc2[O]1` the growth inhibition was 97% (active).
In the case of `COc1ccc(CC2C(=O)NC(C)C(=O)N(C)C3C(=O)N(C)C(Cc4ccc(O)c(c4)Oc4ccc(cc4)C3O)C(=O)NC(C)C(=O)NC(C)C(=O)N2C)cc1` (centres undefined), the growth inhibition is reported as 80% (active).
In the case of `CC(=O)Nc1cccc([As+](C)(c2cccc(NC(C)=O)c2)c2cccc(NC(C)=O)c2)c1`, the growth inhibition is reported as 11% (inactive).
In the case of `COC1OC(COC(C)=O)C(OC(C)=O)C(OC(C)=O)[C]1(OC(C)=O)[Hg][O]C(C)=O` (centres undefined), the growth inhibition is reported as 99% (active).
In the case of `CCOC(=O)C(NC(=O)C(Cc1ccc(N(CCCl)CCCl)cc1)NC(C)=O)C(C)C` (centres undefined), the growth inhibition is reported as -9% (inactive).
In the case of `CN1c2cccc[c]2[Sn]([CH3])([CH3])[c]2ccccc21`, the growth inhibition is reported as 99% (active).
In the case of `Cc1ccc(C(=O)OC(C(=O)O)C(OC(=O)c2ccc(C)cc2)C(=O)O)cc1` (centres undefined) (tested in a mixture with another compound), the growth inhibition is reported as 79% (active).
With `CC(C)(c1ccccc1)c1ccc(O)cc1` the growth inhibition was 58% (inactive).
For `CC1(C)N=C(N)N=C(N)N1CCCOc1ccc(NC(=O)c2ccc(S(=O)(=O)F)cc2)cc1`, the growth inhibition was 12% (inactive).
In the case of `CC1=CC2OC3CC4OC(=O)/C=C/C=C/C(=O)OCCC(C)C(O)C(=O)OCC2(CC1O)C4(C)C31CO1` (centres undefined), the growth inhibition is reported as 98% (active).
With `C=CCOc1cc2c(ccc1=O)-c1c(cc(OC)c(OC)c1OC)CCC2NC(C)=O` (centres undefined) the growth inhibition was 3% (inactive).
For `c1ccc2c(c1)[As]=c1ccccc1=[As]2` (centres undefined), the growth inhibition was 99% (active).
For `CCC(C)(c1ccc(O)cc1)c1ccc(O)cc1`, the growth inhibition was 98% (active).
With `COc1cc(C2c3cc4c(cc3[C@@H](Nc3ccc(F)cc3)C3COC(=O)[C@H]23)OCO4)cc(OC)c1O` (some centres undefined) the growth inhibition was 96% (active).
For `CC(C)(C)OC(=O)NC(CSC(c1ccccc1)(c1ccccc1)c1cccs1)C(=O)O` (centres undefined), the growth inhibition was 97% (active).
In the case of `CCOP(=S)(OCC)OC(c1ccc(Cl)cc1)c1ccc(Cl)cc1`, the growth inhibition is reported as -11% (inactive).
For `COc1ccc(OC)c(C=O)c1`, the growth inhibition was 5% (inactive).
With `CC(=O)Oc1cccc2c1CC(C[Se]c1ccccc1)C(=O)O2` (centres undefined) the growth inhibition was 40% (inactive).
For `CCOC(=S)S`, the growth inhibition was 99% (active).
With `CC(NCCN(C)C)C1CC2CCCCN2C1` (centres undefined) the growth inhibition was -30% (inactive).
For `Nc1ncc(CCCCc2ccc(NC(=O)Nc3ccc(S(=O)(=O)F)cc3)cc2)c(N)n1`, the growth inhibition was 60% (inactive).
With `CC#N.FC(F)(F)C#CC(F)(F)F.FC(F)(F)C#CC(F)(F)F.FC(F)(F)C#CC(F)(F)F.[W]` the growth inhibition was 99% (active).
With `[Cl][Hg][CH2]CC1CC=CCC1` (centres undefined) the growth inhibition was 99% (active).
For `CC(=O)O[C@H]1CC[C@H]2[C@@H]3CCC4=CC(=O)CC[C@@H]4[C@H]3CC[C@]12C`, the growth inhibition was 93% (active).
For `c1ccc(P(CCP(c2ccccc2)c2ccccc2)CCP(c2ccccc2)c2ccccc2)cc1`, the growth inhibition was 98% (active).
With `Cc1cc(NCc2ccccc2)c2ccccc2[n+]1CCCCCCCCCC[n+]1c(C)cc(NCc2ccccc2)c2ccccc21` the growth inhibition was 99% (active).
For `CCCCC(CC)CNP(=S)(NCC(CC)CCCC)NCC(CC)CCCC` (centres undefined), the growth inhibition was 37% (inactive).
With `Nc1c(Br)cc(Br)c2c1C(=O)c1ccccc1C2=O` the growth inhibition was -1% (inactive).
In the case of `O=[N+]([O-])/C=C/c1cc2c(cc1Br)OCO2`, the growth inhibition is reported as 89% (active).
In the case of `CC(Br)CN(CC(C)Br)c1ccc2c(c1)Cc1ccccc1-2` (centres undefined), the growth inhibition is reported as 73% (active).
In the case of `c1ccc2c[n+](CCCCCCCCCC[n+]3ccc4ccccc4c3)ccc2c1`, the growth inhibition is reported as 95% (active).
In the case of `CCC[CH2][Sn]([N]=C=S)([N]=C=S)[N]=C=S.O=P(c1ccccc1)(c1ccccc1)c1ccccc1.O=P(c1ccccc1)(c1ccccc1)c1ccccc1`, the growth inhibition is reported as 27% (inactive).
In the case of `CN(CCC(N)CC(=O)NC1C=CC(n2ccc(N)nc2=O)OC1C(=O)O)C(=N)N` (centres undefined), the growth inhibition is reported as 95% (active).
For `O=C1C=CC(=O)N1c1cccc2ccccc12` (tested in a mixture with another compound), the growth inhibition was 1% (inactive).
In the case of `CN(C)c1ccc(N=Cc2c([O-])ccc3ccccc23)cc1.[C-]#[O+].[C-]#[O+].[Ir]`, the growth inhibition is reported as 1% (inactive).
